Bioassay records as filed in PubChem BioAssay.
Tau ThT inhib: blocks human tau fibril formation measured by thioflavin T | Potency, µM (top dose mostly 57.4 µM), for inactives: top-dose activity, negative = inhibition, actives largely listed as inhibitors | AID 1460 | 270,000 tested, 2.1% active | recombinant tau K18 P301L, heparin-induced fibrillization, ThT fluorescence; further: nearly all actives have a fitted effect of over 55% in size
Target sequence (P10636 561-689 P618L limits assumed): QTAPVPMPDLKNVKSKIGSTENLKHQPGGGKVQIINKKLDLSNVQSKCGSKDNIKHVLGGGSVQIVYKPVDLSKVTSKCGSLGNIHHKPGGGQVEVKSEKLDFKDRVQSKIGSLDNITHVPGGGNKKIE
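Recombinant human tau K18 fragment […] carrying P301L, 15 uM unlabeled plus 0.24 uM Alexa 594-labeled, was fibrillized with 20 uM heparin in 100 mM sodium acetate pH 7 for 6 hr at 37 C; 30 uM ThT fluorescence read after 1 hr.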
Tau fluor counter: counter-screen for tau fibril formation inhibitors; tau K18 P301L Alexa594 fluorescence, heparin fibrillization; Potency, µM (titrated, usually from 57.7 µM), without a hit: top-dose activity change, negative = decrease; 280,000 tested, 0.93% active; AID 1463; further: nearly all actives have a fitted effect of over 55% in size
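Human tau K18 P301L (15 uM unlabeled, 0.24 uM Alexa 594-labeled) in 100 mM sodium acetate pH 7 with 20 uM heparin, 6 hr at 37 C. ThT 30 uM added, 1 hr ambient; Alexa 594 FP and total fluorescence read at 555/632 nm.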
Tau fibril FP: inhibitors of human tau fibril formation. P10636. K18 P301L tau heparin fibrillization, Alexa594 FP, 6 h. AID 1468. 280,000 tested, 0.39% active. Potency, µM (highest dose often 57.7 µM), for the others: at the top dose activity, negative = inhibition, most hits filed as inhibitors; further: nearly all actives have a fitted effect of over 55% in size
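Human K18 P301L fragment (15 uM unlabeled plus 0.24 uM Alexa 594-labeled) in 100 mM sodium acetate pH 7 with compound, aggregation induced by 20 uM heparin for 6 hr at 37 C. ThT (30 uM) added for 1 hr, then Alexa 594 FP read.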
TRb SRC2 PPI: inhibitors of human thyroid hormone receptor beta-SRC2 interaction; P10828; Potency, µM (series often up to 106 µM), inactives show at the top dose activity change, negative = inhibition, hits mostly inhibitors; 280,000 tested, 0.065% active; TRbeta-SRC2 peptide binding, fluorescence polarization; receptor liganded with 1 µM T3; AID 1469;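 further: plate controls were bound peptide for no effect and peptide without receptor for full effect; nearly all actives have a fitted effect of over 50% in size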
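Polarization signal, normalized between peptide-alone and full complex controls, measured compound effects on T3-liganded human TRb LBD (0.6 uM) binding 20 nM Texas Red SRC2 peptide after 5 hr.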
TexasRed fluor: counter-screen for TRb-SRC2 inhibitors: fluorescence interference | TRb/SRC2 Texas Red total fluorescence interference | Potency, µM (titrated, usually from 106 µM), without a hit: at the top dose fluorescence change, negative = quenching | 280,000 tested, 0.29% active | AID 1479; active means well fitted curve in either direction with a large enough effect; inconclusive means small, poorly fitted or top-dose-only effect
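Human TRβ ligand-binding domain (0.6 uM) and Texas Red SRC2 peptide (20 nM) in Tris buffer with 1 uM T3 and 5% DMSO were incubated with pinned compound for 5 hr at ambient temperature. Total fluorescence was computed as S + 2P (555/632 nm).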
RGS12 GoLoco inh: RGS12 GoLoco-Gai1 interaction inhibition. 230,000 tested, 0.44% active. AID 880. Gai1:RGS12 GoLoco peptide FP, rhodamine, 10 min. Potency, µM (highest dose often 61.6 µM), without a hit: top-dose activity, negative = inhibition, most hits filed as inhibitors; active means well fitted inhibition curve with a large enough effect, not every such curve was filed as active; inactive means no such curve, though single readings can be large or run the other way; further: nearly all actives have a fitted effect of over 30% in size
Target sequence (P63096 whole entry, looked up): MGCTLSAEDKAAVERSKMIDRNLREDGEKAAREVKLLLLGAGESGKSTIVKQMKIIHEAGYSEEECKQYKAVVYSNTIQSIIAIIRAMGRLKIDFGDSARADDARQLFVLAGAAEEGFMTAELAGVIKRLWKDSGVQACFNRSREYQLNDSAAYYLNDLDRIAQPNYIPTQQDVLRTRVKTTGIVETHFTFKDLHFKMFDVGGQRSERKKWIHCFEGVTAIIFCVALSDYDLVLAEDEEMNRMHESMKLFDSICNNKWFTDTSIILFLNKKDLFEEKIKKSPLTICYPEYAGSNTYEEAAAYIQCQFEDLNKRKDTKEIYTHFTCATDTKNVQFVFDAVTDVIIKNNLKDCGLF
The depositor's hits bear a star; [ ] = remark or other dose. The list is not random: actives were taken first. Their share in the collection is about 3.2%. Unless noted, the call rests on the fitted dose curve; in most records, active means well fitted curve in the direction sought with a large enough effect; inconclusive means small, poorly fitted or top-dose-only effect, or another doubt; inactive means no such curve, though single readings can be large; an effect the other way counts as inactive or inconclusive. Unless noted, on the % scale 0 is the no-effect control and ±100 the full control effect; potency means the concentration at half of the fitted maximal effect.

Screening CCCCN(CCCC)S(=O)(=O)c1ccc(NC(=O)c2ccc([N+](=O)[O-])cc2Cl)cc1 returned Tau ThT inhib -3%, Tau fluor counter inconclusive, Tau fibril FP inconclusive, TRb SRC2 PPI -1%, TexasRed fluor 0% and RGS12 GoLoco inh 6%.
Screening Cn1c(-c2ccc([N+](=O)[O-])cc2)nc2ccccc21 returned Tau ThT inhib -24%, Tau fluor counter -2%, Tau fibril FP -2%, TRb SRC2 PPI 5%, TexasRed fluor 0% and RGS12 GoLoco inh 2%.
`CC(=O)N1CCc2nc3sc(C(=O)c4ccc(F)cc4)c(N)c3c(C(F)(F)F)c2C1` gave Tau ThT inhib 4.5µM*, Tau fluor counter -14%, Tau fibril FP 8%, TRb SRC2 PPI -6% and TexasRed fluor -5%.
Screening NCCCCCCNc1nc2c(N)ncnc2n1[C@@H]1O[C@@H]2COP(=O)(O)O[C@H]2[C@H]1O returned TRb SRC2 PPI -2% and TexasRed fluor 0%.
`CCOC(=O)c1c(NC(C)=O)c2c3c(sc2n1Cc1nc(-c2ccccc2Cl)oc1C)CCCC3` gave Tau ThT inhib -7%, Tau fluor counter -7%, Tau fibril FP -5%, TRb SRC2 PPI -14% and TexasRed fluor 18µM*[quencher].
Screening O=C(/C=C/c1ccccc1)NC(=O)c1ccccc1O returned Tau ThT inhib inconclusive, Tau fluor counter inconclusive, Tau fibril FP 5%, TRb SRC2 PPI 3%, TexasRed fluor -2% and RGS12 GoLoco inh 11%.
For Oc1ccc2ccccc2c1C=Nc1ccc(N2CCOCC2)cc1 the results were Tau ThT inhib 5µM*, Tau fluor counter inconclusive, Tau fibril FP -9%, TRb SRC2 PPI -18%, TexasRed fluor -3% and RGS12 GoLoco inh -112%.
`Cc1sc2c(c1C)c(=O)n(-c1ccc(Cl)cc1)c(=O)n2CC(=O)c1ccccc1` gave Tau ThT inhib 0%, Tau fluor counter -15%, Tau fibril FP -6%, TRb SRC2 PPI -3% and TexasRed fluor -1%.
Screening CCN1C(=O)/C(=C/C2=Cc3ccccc3OC2C)SC1=S (stereo unspecified) returned Tau ThT inhib 13µM*, Tau fluor counter inconclusive, Tau fibril FP 1%, TRb SRC2 PPI 0%, TexasRed fluor -3% and RGS12 GoLoco inh 60%.
Screening O=C(N/N=C\c1ccc2c(c1)CCC2)c1ccccc1O returned RGS12 GoLoco inh 8%[14.2 µM].
`Cc1ccc(C)c(N(C)S(=O)(=O)c2ccc3[nH]cc(C(=O)NCCN4CCOCC4)c(=O)c3c2)c1` gave Tau ThT inhib 2%, Tau fluor counter -19%, Tau fibril FP -8%, TRb SRC2 PPI -6%, TexasRed fluor 0% and RGS12 GoLoco inh 3%.
Screening O=C(Nc1nc(-c2ccccc2)cs1)c1cccc([N+](=O)[O-])c1 returned Tau ThT inhib inconclusive, Tau fluor counter 16µM*[quencher], Tau fibril FP 14%, TRb SRC2 PPI -5%, TexasRed fluor -4% and RGS12 GoLoco inh 4%.
`CCOC(=O)N1CCC(Nc2c(Nc3cccc(CC)c3)c(=O)c2=O)CC1` gave Tau ThT inhib inconclusive, Tau fluor counter 14µM*[quencher], Tau fibril FP inconclusive, TRb SRC2 PPI -26%, TexasRed fluor 0% and RGS12 GoLoco inh 10%.
Screening Cc1cc(N2CCOCC2)c2c(N)cc(C)c(C)c2n1 returned Tau ThT inhib inconclusive, Tau fluor counter -6%, Tau fibril FP -1%, TRb SRC2 PPI 1%, TexasRed fluor 0% and RGS12 GoLoco inh 5%.
`COc1cccc(Nc2nc(-c3sc(N)nc3C)cs2)c1` gave Tau ThT inhib 11µM*, Tau fluor counter 14µM*[quencher], Tau fibril FP -6%, TRb SRC2 PPI 8%, TexasRed fluor 1% and RGS12 GoLoco inh 18%.
For FC(F)(F)c1ccc2c(c1)NCC1CCCN21 (stereo unspecified) the results were Tau ThT inhib inconclusive, Tau fluor counter inconclusive, Tau fibril FP -17%, TRb SRC2 PPI 3%, TexasRed fluor -3% and RGS12 GoLoco inh 1%.
For CCOC(=O)C1=C(C)N(c2ccc(C)cc2)C(=O)/C1=C\c1ccc(O)c(OC)c1 the results were Tau ThT inhib 25µM*, Tau fluor counter inconclusive, Tau fibril FP inconclusive, TRb SRC2 PPI 3%, TexasRed fluor -9% and RGS12 GoLoco inh -27%.
For COc1ccc(-c2cn[nH]c2-c2ccc(OCc3ccccc3F)cc2O)cc1OC the results were Tau ThT inhib -11%, Tau fluor counter 13µM*[quencher], Tau fibril FP inconclusive, TRb SRC2 PPI 10%, TexasRed fluor -2% and RGS12 GoLoco inh 0%.
For O=C(Nc1ccc(OC(F)F)c(Cl)c1)Nc1ccc2c(c1)OCO2 the results were Tau ThT inhib inconclusive, Tau fluor counter 5µM*[quencher], Tau fibril FP 13%, TRb SRC2 PPI -8%, TexasRed fluor -3% and RGS12 GoLoco inh 6%.
Screening O=C1C=CC(=O)N1CCCCCCN1C(=O)C=CC1=O returned Tau ThT inhib inconclusive, Tau fluor counter -21%, Tau fibril FP 25µM*, TRb SRC2 PPI -3%, TexasRed fluor -1% and RGS12 GoLoco inh -38%.
For CC(C)(CN)CN the results were RGS12 GoLoco inh -2%[14.2 µM].
Screening Cc1ccc(CC(Cc2nc3ccccc3[nH]2)c2nc3ccccc3[nH]2)cc1 (stereo unspecified) returned Tau ThT inhib 3%, Tau fluor counter -9%, Tau fibril FP -16%, TRb SRC2 PPI -5%, TexasRed fluor 0% and RGS12 GoLoco inh 4%.
[O-]/[N+](=C\c1ccncc1)c1ccc(Br)cc1 was read as Tau ThT inhib 32µM*, Tau fluor counter -25%, Tau fibril FP inconclusive, TRb SRC2 PPI 0%, TexasRed fluor 1% and RGS12 GoLoco inh 0%.
For O=[N+]([O-])c1cc(S(=O)(=O)N2CCCCCC2)ccc1F the results were Tau ThT inhib 16µM*, Tau fluor counter inconclusive, Tau fibril FP -7%, TRb SRC2 PPI -4%, TexasRed fluor 1% and RGS12 GoLoco inh 4%.
